Consider eight compounds from PubChem BioAssay (NCATS).

Structures are written as SMILES. Results filed as inconclusive are left out. Activity calls are given as the source filed them. Unless noted, calls follow the shape of the dose curve; as a rule, active = well fitted curve in either direction with a large enough effect (not every such curve was filed as active); inconclusive = small, poorly fitted or top-dose-only effect, or another doubt; inactive = flat fitted curve, though single readings scatter.

Experiment [1] can be described thus: NFAT Signaling Pathway (AID 444).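 Also: carbachol stimulus at about its EC50 of 1 µM final; % is scaled to controls: 0 for no effect and ±100 for the full control effect.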 The following applies: Jurkat NFAT-bla M1, carbachol, beta-lactamase ratio, 5 h. The essentials:
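Jurkat cells with NFAT-driven β-lactamase reporter and co-expressed M1 receptor, stimulated with carbachol (final 1 uM, ~EC50), compound titration, 5 h at 37 °C. CCF4 loaded 1 h at RT; 460/530 nm ratio gave %activity and AC50.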

The target of experiment [2] is Mitogen-activated protein kinase 10 (Mus musculus) (UniProt Q61831). In words: JNK3 AlphaScreen Assay (AID 530).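 Also: kinase came from lysate of stimulated human HepG2 cells; signal reports phosphorylation of biotinylated GST-cJun 1-79 at Ser73 with 10 µM ATP; % is scaled to controls: 0 for no effect and ±100 for the full control effect.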 Conditions: JNK3 lysate, c-Jun phosphorylation; series mostly up to 57.1 µM. The essentials: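 qHTS format: compounds tested as titrations against IL-1beta/TNF-alpha-activated HepG2 lysate JNK3 with biotin-GST-cJun substrate and 10 uM ATP at room temperature. Loss of anti-phospho-cJun AlphaScreen signal indicates inhibition.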

Experiment [3] addresses 3',5'-cyclic-AMP phosphodiesterase 4B (Homo sapiens) (UniProt Q07343). As to the kind of experiment: qHTS Assay for Inhibitors of PDE-IV (AID 607; active = well fitted activation curve with a large enough effect in the main read-out, with a control signal flat, not every such curve was filed as active; also: % of control where 0% means no effect). Conditions: HEK293 ACTOne CNG channel cells, membrane potential fluorescence; series mostly up to 22.9 µM. Put shortly:
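Cell-based read-out of cAMP via a modified cyclic nucleotide-gated channel and membrane potential dye (535/590 nm) in HEK293 cells expressing PDE4 endogenously. Compounds tested up to 22.9 uM final; 100 uM RO 20-1724 reference.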
On the technique in general: qHTS replaces the single test concentration by a dilution series.

Experiment [4] concerns the target Cytochrome P450 3A4 (Homo sapiens) (UniProt P08684). In words: qHTS Assay for Activators of Cytochrome P450 3A4 (AID 885; active = well fitted curve in the direction sought with a large enough effect; an effect the other way counts as inactive or inconclusive; also: nearly all actives have a fitted effect of over 65% in size). Conditions: recombinant CYP3A4, Luciferin-PPXE luminescence, 60 min; series mostly up to 57.1 µM. Put shortly:
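Signal was normalized against complete inhibition by 57 uM ketoconazole. The reaction used 20nM CYP3A4 with 25uM Luciferin-PPXE, 10-min compound preincubation and a 60-min NADPH-supported step at RT.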

Experiment [5] can be described thus: Primary qHTS for small molecule stabilizers of the endoplasmic reticulum resident proteome: Secreted ER Calcium Modulated Protein (SERCaMP) assay (AID 1508630; active = well fitted curve in the direction sought with a large enough effect; an effect the other way counts as inactive or inconclusive; also: % is scaled to controls: 0 for no effect and ±100 for the full control effect). Conditions: SH-SY5Y GLuc-SERCaMP (Gaussia luciferase released on ER calcium loss) secretion, thapsigargin, luminescence; series mostly up to 38.4 µM. The essentials: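 GLuc-SERCaMP-expressing SH-SY5Y cells, pretreated 16 h with compound, are challenged with thapsigargin to empty ER calcium stores; after 4 h, coelenterazine is added directly to the medium and luminescence is imaged.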

Experiment [6] deals with HIV-1 nucleocapsid protein NCp7 (binding to TG oligonucleotide). In words: HIV Nucleocapsid (AID 346; call rule not given here;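 also: potency is read from the fitted curve at half-maximal effect; potency is for inhibitors that block NC binding and lower polarization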). The following applies: HIV-1 NC / fluorescein-TGTGTGTG probe, fluorescence polarization. The essentials: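 Fluorescence polarization readout: labelled TG4xF oligo (10 nM) with 100 nM nucleocapsid protein, high-salt (250mM NaCl) Hepes pH 7.5 buffer containing zinc and fresh reducing agents. Compounds added by pin tool; incubation 1 hr, room temperature.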
Background: Fluorescence polarisation rises when a labelled molecule tumbles more slowly, as on binding a larger partner.

Experiment [7] addresses Lysosomal acid glucosylceramidase (Homo sapiens) (UniProt P04062). As to the kind of experiment: Glucocerebrosidase-p2 (AID 348; in the data active = potency below about 10 µM; also: potency is read from the fitted curve at half-maximal effect). The following applies: purified GBA, blue fluorogenic substrate, 40 min. Put shortly:
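Compounds titrated from 0.6 nM upwards against 0.2 nM enzyme in pH 5.9 citric acid/KH2PO4, taurocholate, tween-20; blue fluorogenic substrate 80 uM, 40 min room temperature, stopped and read Ex 365/Em 440 for AC50.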

Experiment [8] can be described thus: AP1 Signaling Pathway (AID 357).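 Also: ME-180 reporter cells stimulated with EGF at its EC50 level; % is scaled to controls: 0 for no effect and ±100 for the full control effect.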 Conditions: ME-180 AP-1-bla reporter, EGF-induced, beta-lactamase ratio, 5 h; series mostly up to 17.2 µM. Put shortly:
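A ratiometric CCF4 readout (405 nm excitation; 460 and 530 nm emission) quantified AP-1-driven beta-lactamase in ME-180 cells after 5 h with compound and EC50 EGF; AC50 values were derived for activators and inhibitors.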

Experiment [9] addresses Cytochrome P450 1A2 (Homo sapiens) (UniProt P05177). As to the kind of experiment: p450-cyp1a2 (AID 410; calls by dose curve; also: potency is read from the fitted curve at half-maximal effect;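 as to activity change, negative = inhibition: -100% = full effect of reference inhibitor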). The following applies: recombinant CYP1A2, luciferin-ME demethylation, luminescence; series mostly up to 25.6 µM. The essentials:
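Inhibition was calculated relative to 57 uM furafylline (full inhibition). The reaction used human CYP1A2 at 20nM with Luciferin-ME at its Km, 100uM, driven by an NADPH-regenerating system for 60 min at room temperature.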

Experiment [10] can be described thus: Stat Signaling Pathway (AID 446). Conditions: ME-180 SIE beta-lactamase reporter, IL-6 stimulated, 5 h; series mostly up to 17.2 µM. The essentials:
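Reporter line: ME-180 cervical carcinoma, SIE-beta-lactamase. Treatment: compound with 40 pM IL-6, 5 hrs, 37 C, in low-serum OPTI-MEM with 10 mM HEPES pH 7.3. Detection: 460/530 nm fluorescence.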

The target of experiment [11] is Glucocorticoid receptor (Homo sapiens) (UniProt P04150). As to the kind of experiment: GR-EFC Redistribution (AID 451; calls by dose curve; also: potency is read from the fitted curve at half-maximal effect). Conditions: CHO-K1 GR-EFC translocation, beta-gal luminescence, 2 h. The essentials: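 CHO-K1 cells expressing nuclear EA and GR-ED fragments of b-gal; compounds titrated up to 46 uM final, 2 h at 37 C. GR nuclear translocation read as complemented b-gal luminescence after 1 h RT detection.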
Glucocorticoid receptor (Homo sapiens), sequence (P04150 whole entry, looked up, the tested form may be a part): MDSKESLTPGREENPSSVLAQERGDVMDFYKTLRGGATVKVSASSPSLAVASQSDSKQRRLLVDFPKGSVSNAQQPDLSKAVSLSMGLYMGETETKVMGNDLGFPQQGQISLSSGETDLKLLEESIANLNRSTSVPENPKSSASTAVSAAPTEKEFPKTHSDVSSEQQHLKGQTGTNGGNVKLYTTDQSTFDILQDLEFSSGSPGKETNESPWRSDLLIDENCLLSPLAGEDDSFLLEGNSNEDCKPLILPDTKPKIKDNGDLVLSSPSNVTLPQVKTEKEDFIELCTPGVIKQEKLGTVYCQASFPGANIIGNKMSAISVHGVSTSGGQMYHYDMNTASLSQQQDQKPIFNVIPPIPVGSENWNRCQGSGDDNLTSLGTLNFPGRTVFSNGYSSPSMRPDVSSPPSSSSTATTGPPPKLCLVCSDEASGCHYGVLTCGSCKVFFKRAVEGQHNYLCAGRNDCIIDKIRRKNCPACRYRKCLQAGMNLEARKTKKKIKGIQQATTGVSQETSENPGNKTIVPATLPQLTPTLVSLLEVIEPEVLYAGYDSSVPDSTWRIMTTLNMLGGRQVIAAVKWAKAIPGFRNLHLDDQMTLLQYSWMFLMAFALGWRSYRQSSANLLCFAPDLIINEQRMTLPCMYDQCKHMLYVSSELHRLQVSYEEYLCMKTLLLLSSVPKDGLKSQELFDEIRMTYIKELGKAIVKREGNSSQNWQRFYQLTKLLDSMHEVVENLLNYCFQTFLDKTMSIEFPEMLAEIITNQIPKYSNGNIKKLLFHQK

The target of experiment [12] is Cytochrome P450 2D6 (Homo sapiens) (UniProt P10635). In words: qHTS Assay for Inhibitors and Substrates of Cytochrome P450 2D6 (AID 891; active = well fitted curve in the direction sought with a large enough effect; an effect the other way counts as inactive or inconclusive; also: potency is read from the fitted curve at half-maximal effect; nearly all actives have a fitted effect of over 60% in size). The following applies: recombinant CYP2D6, luciferin-ME EGE luminescence; series mostly up to 57.1 µM. Put shortly:
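Human CYP2D6 (5 nM) with 30 uM Luciferin-ME EGE (at Km) in 100 mM KPO4, compound preincubated 10 min, then NADPH regeneration system for 60 min at room temperature. Luciferin read by luminescence; normalized to 1.43 uM quinidine.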

The nature of experiment [13]: qHTS Assay for Lipid Storage Modulators (AID 1519; calls by dose curve). Conditions: Drosophila S3 cells, BODIPY lipid droplet/cell ratio, laser cytometry, cells loaded with oleic acid; for activity change, negative = inhibition: at 57.5 µM (top of the series). Put shortly: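 Cells seeded at 5,000 per well were treated with compounds over a concentration series and loaded with oleic acid (400 uM, as added). Lipid droplet fluorescence (488 nm excitation, 500-530 nm channel) was read by laser-scanning cytometry and normalized to 20 uM Triacsin C.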

The target of experiment [14] is Ubiquitin carboxyl-terminal hydrolase 1 (Homo sapiens) (UniProt O94782). In words: Inhibitors of USP1/UAF1: Pilot qHTS (AID 504865; active = well fitted curve in the direction sought with a large enough effect; an effect the other way counts as inactive or inconclusive;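 also: rhodamine fluorescence freed from ubiquitin-rhodamine substrate followed over time; top concentration of the series differs between compounds; % is scaled to controls: 0 for no effect and ±100 for the full control effect; nearly all actives have a fitted effect of over 35% in size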). The following applies: purified USP1/UAF1, Ub-rhodamine cleavage fluorescence; series mostly up to 114 µM. Put shortly: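 1nM USP1/UAF1 + cpd, 15 min RT; start w/ Ub-Rho 150nM final; kinetic FL 480/540 nm, 6 reads q60 s. Buffer 50mM HEPES pH 7.8, 0.5mM EDTA, 1mM TCEP, 0.01% Tween-20, 0.1 mg/ml BSA.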
Ubiquitin carboxyl-terminal hydrolase 1 (Homo sapiens), sequence (O94782 whole entry, looked up): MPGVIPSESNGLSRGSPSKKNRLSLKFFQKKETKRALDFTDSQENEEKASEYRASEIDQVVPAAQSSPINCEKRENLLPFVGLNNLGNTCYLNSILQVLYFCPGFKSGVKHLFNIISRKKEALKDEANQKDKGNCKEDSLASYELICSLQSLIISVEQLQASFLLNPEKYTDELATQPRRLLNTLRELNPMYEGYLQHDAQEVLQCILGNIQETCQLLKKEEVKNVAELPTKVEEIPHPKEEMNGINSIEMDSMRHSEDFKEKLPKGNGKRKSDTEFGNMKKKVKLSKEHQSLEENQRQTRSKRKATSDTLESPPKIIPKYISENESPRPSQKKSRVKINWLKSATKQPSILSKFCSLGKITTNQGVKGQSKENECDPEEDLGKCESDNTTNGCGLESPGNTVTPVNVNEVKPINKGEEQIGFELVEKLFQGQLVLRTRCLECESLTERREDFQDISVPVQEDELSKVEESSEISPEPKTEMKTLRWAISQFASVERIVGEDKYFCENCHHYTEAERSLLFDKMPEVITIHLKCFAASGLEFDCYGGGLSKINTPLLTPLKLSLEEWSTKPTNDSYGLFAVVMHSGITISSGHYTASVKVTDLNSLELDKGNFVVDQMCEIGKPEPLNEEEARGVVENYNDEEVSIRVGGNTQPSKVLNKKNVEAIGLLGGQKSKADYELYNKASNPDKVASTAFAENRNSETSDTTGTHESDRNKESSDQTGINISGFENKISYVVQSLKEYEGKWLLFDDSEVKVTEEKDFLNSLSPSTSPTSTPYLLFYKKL

Experiment [15] is described as follows: qHTS Assay for Identification of Small Molecule Agonists for Hypoxia Response Element Signaling Pathway (AID 914; active = well fitted activation curve with a large enough effect in the signal ratio, with a control signal flat, not every such curve was filed as active; the % refers to the signal ratio; also: % of control where 0% means no effect). Conditions: ME-180 (cervical carcinoma) HRE-bla reporter, beta-lactamase ratio, CoCl2, 17 h; activation: stronger effect = higher value. Put shortly:
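qHTS titration; ME-180 HRE-bla cells; EC50 CoCl2 co-treatment, 17 h at 37 degrees Celsius; CCF4 dye, ex 405nm, em 460nm and 530nm; %Activity from ratio; AC50.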

Setting [16] is: measured here: cell count channel max response.
The mark [17] stands for this setting: measured here: lipid channel max response.

Cytochrome P450 1A2 (Homo sapiens), sequence (P05177 whole entry, looked up): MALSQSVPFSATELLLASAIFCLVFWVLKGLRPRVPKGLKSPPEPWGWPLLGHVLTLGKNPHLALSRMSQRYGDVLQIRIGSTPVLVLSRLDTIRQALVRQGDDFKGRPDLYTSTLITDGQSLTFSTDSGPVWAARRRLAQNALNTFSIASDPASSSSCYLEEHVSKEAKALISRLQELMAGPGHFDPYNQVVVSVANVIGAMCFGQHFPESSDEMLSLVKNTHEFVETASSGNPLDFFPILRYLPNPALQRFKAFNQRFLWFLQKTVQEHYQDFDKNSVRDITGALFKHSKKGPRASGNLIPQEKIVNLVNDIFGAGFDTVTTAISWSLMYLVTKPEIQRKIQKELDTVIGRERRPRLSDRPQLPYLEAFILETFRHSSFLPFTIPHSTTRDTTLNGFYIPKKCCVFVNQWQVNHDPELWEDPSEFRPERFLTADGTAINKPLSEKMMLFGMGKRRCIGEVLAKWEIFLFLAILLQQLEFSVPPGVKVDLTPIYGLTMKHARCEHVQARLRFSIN
Cytochrome P450 2D6 (Homo sapiens), sequence (P10635 whole entry, looked up): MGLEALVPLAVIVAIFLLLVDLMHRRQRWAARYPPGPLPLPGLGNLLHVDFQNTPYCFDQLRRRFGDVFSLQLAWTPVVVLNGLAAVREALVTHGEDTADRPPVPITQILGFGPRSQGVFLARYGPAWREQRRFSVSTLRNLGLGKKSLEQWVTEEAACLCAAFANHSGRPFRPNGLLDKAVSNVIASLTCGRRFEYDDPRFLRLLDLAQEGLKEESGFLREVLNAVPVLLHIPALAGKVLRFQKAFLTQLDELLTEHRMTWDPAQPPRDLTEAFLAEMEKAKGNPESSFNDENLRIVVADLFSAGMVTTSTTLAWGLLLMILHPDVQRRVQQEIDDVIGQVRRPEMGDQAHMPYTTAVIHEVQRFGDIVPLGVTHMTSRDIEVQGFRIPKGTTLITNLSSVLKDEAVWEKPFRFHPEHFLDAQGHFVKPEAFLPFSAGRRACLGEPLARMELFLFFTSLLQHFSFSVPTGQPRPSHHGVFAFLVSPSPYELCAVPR
Cytochrome P450 3A4 (Homo sapiens), sequence (P08684 whole entry, looked up): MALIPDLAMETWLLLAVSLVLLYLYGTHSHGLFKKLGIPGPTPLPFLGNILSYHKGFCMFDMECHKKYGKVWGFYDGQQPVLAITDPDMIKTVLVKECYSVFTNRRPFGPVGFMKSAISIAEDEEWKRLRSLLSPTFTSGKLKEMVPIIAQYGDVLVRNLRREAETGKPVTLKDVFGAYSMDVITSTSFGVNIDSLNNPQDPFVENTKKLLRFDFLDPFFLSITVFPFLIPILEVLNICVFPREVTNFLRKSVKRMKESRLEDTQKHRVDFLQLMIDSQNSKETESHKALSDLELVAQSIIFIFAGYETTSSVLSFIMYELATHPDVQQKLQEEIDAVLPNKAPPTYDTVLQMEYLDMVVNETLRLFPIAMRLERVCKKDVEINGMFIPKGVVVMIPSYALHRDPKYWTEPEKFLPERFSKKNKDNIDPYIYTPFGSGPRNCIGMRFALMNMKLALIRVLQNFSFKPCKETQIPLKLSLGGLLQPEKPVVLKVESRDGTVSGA
3',5'-cyclic-AMP phosphodiesterase 4B (Homo sapiens), sequence (Q07343 whole entry, looked up): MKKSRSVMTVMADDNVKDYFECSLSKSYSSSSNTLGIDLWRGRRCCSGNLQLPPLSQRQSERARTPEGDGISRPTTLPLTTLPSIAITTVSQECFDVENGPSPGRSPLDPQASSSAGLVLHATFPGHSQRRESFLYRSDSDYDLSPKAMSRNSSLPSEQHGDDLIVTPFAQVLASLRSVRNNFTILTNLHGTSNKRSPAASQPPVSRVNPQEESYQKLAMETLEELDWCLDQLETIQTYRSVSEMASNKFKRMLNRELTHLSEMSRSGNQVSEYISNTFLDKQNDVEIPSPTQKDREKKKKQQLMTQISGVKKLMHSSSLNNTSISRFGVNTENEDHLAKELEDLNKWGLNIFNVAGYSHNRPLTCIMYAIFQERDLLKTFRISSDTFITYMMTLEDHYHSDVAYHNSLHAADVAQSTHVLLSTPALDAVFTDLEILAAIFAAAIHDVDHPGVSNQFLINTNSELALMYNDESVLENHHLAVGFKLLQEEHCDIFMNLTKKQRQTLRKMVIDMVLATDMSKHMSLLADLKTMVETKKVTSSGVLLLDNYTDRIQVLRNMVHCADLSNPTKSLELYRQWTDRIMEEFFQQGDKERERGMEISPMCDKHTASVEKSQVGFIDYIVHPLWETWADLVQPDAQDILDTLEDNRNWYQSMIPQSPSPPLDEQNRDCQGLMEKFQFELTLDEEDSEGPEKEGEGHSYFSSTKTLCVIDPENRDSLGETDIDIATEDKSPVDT
Lysosomal acid glucosylceramidase (Homo sapiens), sequence (P04062 whole entry, looked up): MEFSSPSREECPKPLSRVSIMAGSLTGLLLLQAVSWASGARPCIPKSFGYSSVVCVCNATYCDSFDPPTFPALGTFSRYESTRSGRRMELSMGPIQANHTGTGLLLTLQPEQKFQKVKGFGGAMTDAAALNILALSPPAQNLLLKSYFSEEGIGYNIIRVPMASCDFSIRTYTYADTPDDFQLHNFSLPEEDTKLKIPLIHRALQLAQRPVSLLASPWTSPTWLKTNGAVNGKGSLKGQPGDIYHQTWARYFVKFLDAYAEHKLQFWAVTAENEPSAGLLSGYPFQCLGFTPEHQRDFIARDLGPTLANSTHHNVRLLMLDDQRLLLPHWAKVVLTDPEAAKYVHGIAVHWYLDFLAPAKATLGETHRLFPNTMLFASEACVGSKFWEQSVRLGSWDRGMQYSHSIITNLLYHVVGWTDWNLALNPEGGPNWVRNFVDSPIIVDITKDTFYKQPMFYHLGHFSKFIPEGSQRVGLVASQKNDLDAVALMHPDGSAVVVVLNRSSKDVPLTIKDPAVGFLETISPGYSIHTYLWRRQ

On to `CCc1c(C(=O)OC)ncc2[nH]c3cc(OC)c(OC)cc3c12`, for which the activity change, negative = inhibition in experiment [1] (at 38 µM (top of the series)) was -26.6% (inactive). In addition, the compound was called inactive in experiment [2] and in experiment [5]. The Potency entry in experiment [3] and in experiment [4] was “inactive” each time.

In the case of `O=C(Oc1ccccc1)N1CCC[C@@]2(CCN(C(c3ccccc3)c3ccccc3)C2)C1`, the Potency in [6] is > 20 µM (inactive); in experiment [7], > 11.4 µM (inactive); in experiment [9], 25.1 µM (active); in experiment [11], > 46 µM (inactive); in experiment [12] it was 5.01 µM (active). The result in experiment [8], in [10], in experiment [2] and in experiment [5] was inactive. Besides, the activity change, negative = inhibition in experiment [1] (at 7.69 µM (top of the series)) is -12.9% (inactive). Also, the Potency result in [3] and in experiment [4] was “inactive” each time.

Turning to `C=C(C)c1cc2cc(C(C)=O)c(O)cc2o1`, the Potency result in [4] and in experiment [14] was “inactive” throughout. Moreover, the activity change, negative = inhibition in experiment [13] is 9.94% (inactive). Moreover, the values for the max response in experiment [13] (setting [16]) and in experiment [13] (setting [17]) were 9.32% and 19.8%, respectively. In addition, in experiment [5], the result was inactive.

Turning to `COC(=O)N1CCC2(CCN(CC(C)C)CC2)CC1`, the figures for the Potency in experiment [7] and in experiment [11] were > 11.4 µM (inactive) and > 46 µM (inactive), respectively. For the same compound, the outcome in [8], in [10], in experiment [2] and in [5] was inactive. Moreover, the Potency result in [9] and in experiment [3] was “inactive” each time. Further, in [13], the activity change, negative = inhibition was 0.631% (inactive). Further, the max response in experiment [13] (setting [16]) was -7.4%; in experiment [13] (setting [17]) it was -4.41%.

Take `O=C(c1ccncc1)N1CCC[C@@]2(CCN(Cc3nccs3)C2)C1`: the values for the Potency in experiment [7] and in [11] were > 11.4 µM (inactive) and > 46 µM (inactive), respectively. Also, the outcome in experiment [8], in [10], in experiment [2] and in [5] was inactive. Further, the activity change, negative = inhibition in [1] (at 7.69 µM (top of the series)) was 5.07% (inactive); in experiment [13] it was 3.49% (inactive). For the same compound, the Potency entry in experiment [3] was “inactive”. Also, the figures for the max response in experiment [13] (setting [16]) and in [13] (setting [17]) were 8.75% and 15.4%, respectively.

As to `O=C(Oc1ccccc1)N1CCC2(CCCN(Cc3nccs3)C2)CC1`, the Potency in experiment [6] is > 20 µM (inactive); in experiment [7], > 11.4 µM (inactive); in [11], > 46 µM (inactive); in experiment [12], 5.01 µM (active). Further, the outcome in [8], in experiment [10], in experiment [2] and in experiment [5] was inactive. Further, the Potency entry in experiment [9], in experiment [3] and in experiment [4] was “inactive” in each case.

For the compound `CC(C)CN1CCC2(CC1)CCN(S(C)(=O)=O)CC2`, the Potency in experiment [7] is > 11.4 µM (inactive); in [11], > 46 µM (inactive); in experiment [12], 0.794 µM (active). In addition, the outcome in experiment [8], in experiment [2] and in [5] was inactive. The Potency result in experiment [9] and in experiment [3] was “inactive” throughout. Besides, the values for the activity change, negative = inhibition in [1] (at 7.69 µM (top of the series)) and in experiment [13] were 6.76% (inactive) and -1.49% (inactive), respectively. In addition, the values for the max response in experiment [13] (setting [16]) and in [13] (setting [17]) were -15.1% and -17.2%, respectively.

Regarding `CC(C)CN1CC[C@@]2(CCCN(C(=O)Oc3ccccc3)C2)C1`, the Potency in experiment [6] is > 20 µM (inactive); in experiment [7], > 11.4 µM (inactive); in [9] it was 15.8 µM (active); in experiment [11], > 46 µM (inactive); in experiment [12] it was 6.31 µM (active). Besides, the result in experiment [8], in [10], in experiment [2] and in [5] was inactive. Moreover, the activity change, negative = inhibition in experiment [1] (at 7.69 µM (top of the series)) is -1.09% (inactive). In addition, the Potency entry in experiment [3] and in experiment [4] was “inactive” in each case. Besides, the activation in experiment [15] was -4.64% (inactive).
